Data on 40 compounds can be found in PubChem BioAssay AID540352 (National Center for Advancing Translational Sciences (NCATS), 2011).

Inconclusive results are not listed. Unmarked numbers belong to inactive results. Activity calls are given as the source filed them. The call rests on the fitted dose curve; in most records, active means well fitted inhibition curve with a large enough effect; inconclusive means small, poorly fitted or top-dose-only effect; inactive means no such curve, though single readings can be large or run the other way.

A short description of the experiment: qHTS for Inhibitos of Bacillus subtilis Sfp phosphopantetheinyl transferase (PPTase): Chemistry Optimization Followup in B. Subtilis 168. Conditions: B. subtilis 168 growth, BacTiter-Glo luminescence, 5 h; series mostly up to 114 µM; activity change, negative = inhibition: at the top concentration. An excerpt:
Phosphopantetheinyl transfer is a process essential to cellular viability and maintenance. Cell-permeable and stable compounds acting as PPTase inhibitors are anticipated to be antimicrobial agents in organisms with complimenting genotypes. […] This experiment evaluated a series of test compounds for antimicrobial activity with B. subtilis 168 (genotype: acpS+ and sfp-), a strain that contains a frameshift mutation in the sfp locus and thus requires a functional AcpS gene product for viability. [Mootz HD, 2001] This strain is expected to be sensitized to cell-permeable AcpS inhibitors, and insensitive to Sfp inhibitors. NIH Chemical Genomics Center [NCGC] NIH Molecular Libraries Probe Centers Network [MLPCN] MLPCN Grant: MH083266-01 Assay Submitter (PI): Michael Burkart, University of California, San Diego
Innoculum preparation. Bacillus subtilis 168 is maintained on lysogeny broth (LB) solidified by the addition of 1.5% w/v agar. Single colonies were used to LB medium (2 mL) and shaken overnight at 30 masculineC. In the morning, this culture (100 ul) was used to seed a fresh LB medium (10 mL) and was shaken at 30 masculineC until the culture OD600 reached 0.5. This culture was diluted 1:100 in fresh LB medium to provide the inoculum below. Bacterial susceptibility. LB medium (2 uL) is dispensed into wells of a sterile white 1536-well plate. Test compounds (23 nL) prepared as serial dilutions in DMSO are added to the plate by pintool transfer. Innoculum (2 uL) is added, the plates are covered with a vented Kalypsys assay lid and incubated at 30 masculineC. After 5 h, Bac-Titer Glo (4 uL; Promega Corp, Madison, WI) is added to the plates. They are incubated 10 minutes at room temperature and then the luminescence detected in a ViewLux multimodal plate reader.
In the case of `S=C(Nc1cc(Cl)ccn1)N1CCN(c2ccc3ccccc3n2)CC1`, the Potency was 33.2 µM (active). `Cc1ccnc(NC(=S)Nc2cccc(C(F)(F)F)c2)c1`: the Potency is 16.7 µM (active).

Consider `Cc1cc(C)nc(NC(=S)N2CCN(c3ccc4cn(C)nc4c3)CC2)c1`, for which the “activity change, negative = inhibition” value was -14.6%.

On to `Cc1cc(C)nc(NC(=C(C#N)C#N)N2CCN(c3cccc(C(F)(F)F)c3)CC2)c1`, for which the Potency is 37.3 µM (active). `Cc1ccnc(NC(=S)N2CC3CN(c4cccc(C(F)(F)F)c4)CC3C2)c1` (stereo not given): the Potency is 11.8 µM (active).

For `Cc1cc(C)nc(NC(=S)N2CCN(c3ccncc3)CC2)c1`, the “activity change, negative = inhibition” value is -18.6%. As to `Cc1ccnc(NC(=S)N2CCN(c3ccc(Cl)cc3Cl)CC2)c1`, the Potency was 16.7 µM (active). Same read-out and setting: under `Cc1ccnc(NC(=S)N2CCN(c3ccc(Br)cc3)CC2)c1` stands 23.5 µM (active); under `Cc1cc(C)nc(NC(=S)N2CCN(Cc3cccc4ccccc34)CC2)c1`, 37.3 µM (active). The same measure, in the same setting: the same measure for `FC(F)(F)c1cccc(N2CCN(C(=S)Nc3nccc4ccccc34)CC2)c1`: 2.35 µM (active); for `Cc1ccnc(NC(=S)N2CCN(c3cccc(N(C)C)c3)CC2)c1`: 59.1 µM (active); for `Cc1cc(C)nc(NC(=S)N2CCN(c3cc(F)cc(F)c3)CC2)c1`: 37.3 µM (active). Turning to `Cc1cc(C)nc(NC(=S)N2CCN(c3cc(Cl)c(Cl)cc3Cl)CC2)c1`, the Potency is 21 µM (active). On the same count and under the same terms, under `FC(F)(F)c1cccc(N2CCN(C(=S)Nc3ccncc3)CC2)c1` stands 41.8 µM (active); under `Cc1cc(C)nc(NC(=S)N2CCN(c3ccc(C(F)(F)F)cc3[N+](=O)[O-])CC2)c1`, 41.8 µM (active). For `COc1cccc(NC(=S)N2CCN(c3ccc(Cl)c(Cl)c3)CC2)n1`, the “activity change, negative = inhibition” value was -26.2%. With `FC(F)(F)c1cnc(N2CCN(C(=S)Nc3cc(Cl)ccn3)CC2)c(Cl)c1`, the Potency is 14.8 µM (active).

Take `Cc1ccnc(NC(=S)N2CCN(c3cc(C(F)(F)F)cc(C(F)(F)F)c3)CC2)c1`: the Potency was 13.2 µM (active). Still for that read-out and setting: the same measure for `COc1ccnc(NC(=S)N2CCN(c3ccc(Cl)cc3Cl)CC2)c1`: 13.2 µM (active); for `Cc1cc(C)nc(/N=C(\NC#N)N2CCN(c3cccc(C(F)(F)F)c3)CC2)c1`: 46.9 µM (active); for `Cc1ccnc(NC(=S)NC2CN(c3cccc(C(F)(F)F)c3)C2)c1`: 46.9 µM (active).

In the case of `Cc1cc(C)nc(NC(=S)N2CCN(c3ccc(Cl)cc3C(F)(F)F)CC2)c1`, the Potency is 9.37 µM (active).

On to `Cc1cc(C)nc(NC(=S)N2CCN(c3ccc([N+](=O)[O-])cc3Cl)CC2)c1`, for which the Potency is 9.37 µM (active). For the compound `Cc1cc(C)nc(NC(=S)N2CCN(c3ncccc3C#N)CC2)c1`, the “activity change, negative = inhibition” value is -10.9%. As for `CN(C)c1ccc2nc(NC(=S)N3CCN(c4cccc(C(F)(F)F)c4)CC3)sc2c1`, the Potency is 5.91 µM (active). Turning to `Cc1cc(C)nc(NC(=S)N2CCN(c3nsc4ccccc34)CC2)c1`, the Potency is 52.7 µM (active). Same read-out and setting: under `Cc1cc(C)nc(NC(=S)N2CCN(c3ccc(Cl)cc3Cl)CC2)c1` stands 23.5 µM (active); under `S=C(Nc1cc(Cl)ccn1)N1CCN(c2ccc(Cl)cc2Cl)CC1`, 9.37 µM (active). For the compound `Cc1cc(C)nc(Nc2nnc(N3CCN(c4cccc(C(F)(F)F)c4)CC3)s2)c1`, the “activity change, negative = inhibition” value is -13.3%. The same measure, in the same setting: under `COc1ccc(NC(=S)N2CCN(c3cccc(C(F)(F)F)c3)CC2)nc1` stands -22%.

Regarding `FC(F)(F)c1ccc(N2CCN(C(=S)Nc3ccccn3)CC2)cc1`, the Potency was 21 µM (active). Still for that read-out and setting: under `Cc1ccnc(NC(=S)NC2CCN(c3cccc(C(F)(F)F)c3)CC2)c1` stands 46.9 µM (active). Turning to `Cc1cncc(NC(=S)N2CCN(c3cccc(C(F)(F)F)c3)CC2)c1`, the “activity change, negative = inhibition” value is -23.5%. With `COc1ccnc(NC(=S)N2CCN(c3ncc(C(F)(F)F)cc3Cl)CC2)c1`, the Potency is 14.8 µM (active). Same read-out and setting: the same measure for `Cc1ccc(N2CCN(C(=S)Nc3cc(C)ccn3)CC2)cc1`: 59.1 µM (active). Turning to `Cc1cc(C)nc(NC(=S)N2CCN(c3ccc4nncn4c3)CC2)c1`, the “activity change, negative = inhibition” value is -15.5%. On to `FC(F)(F)c1cc(N2CCN(C(=S)Nc3cc(Cl)ccn3)CC2)cc(C(F)(F)F)c1`, for which the Potency is 37.3 µM (active). The same measure, in the same setting: the same measure for `COc1ccnc(NC(=S)N2CCN(c3cccc(Cl)c3Cl)CC2)c1`: 9.37 µM (active). The same measure, in the same setting: the same measure for `Cc1cc(C)nc(NC(=S)N2CCN(c3ccc(Cl)c(Cl)c3Cl)CC2)c1`: 9.37 µM (active).

Turning to `Cc1cc(C)nc(NC(=S)N2CCN(c3cncs3)CC2)c1`, the Potency is 46.9 µM (active).
